This note sets out measurements from ChEMBL document CHEMBL3988442, “University of Dundee, Small-Polar-MMV Screening Library” (2021).

The whole screen tested about 48,000 compounds, of which about 13,000 (27%) showed an effect of 50% or more. Some of the results follow.

In this assay the test system is Wolbachia pipientis. The assay is described as follows: Anti-Wolbachia Cell-Based Screen. The note with it: 5 µM. The assay is classed as functional. Also noted: scale not given: in the data most compounds retested in dose-response had high values.
Regarding `COc1ncccc1CNCc1c(C(C)C)nn(C)c1OC`, the “Percent Effect” value was found to be 1.463%.

Consider `Cc1ccsc1CNC(=O)c1ccc(N2CCNC2=O)cc1`, for which the “Percent Effect” value is given as 1.647%.

`CC(C)c1nccn1CC(=O)Nc1ccnn1C(C)C(C)C` (stereo not drawn): the “Percent Effect” value is 205.7%.

On to `Cc1nc(N2CCCC2)nc2c1CCN(Cc1ccco1)CC2.O=C(O)C(F)(F)F`, for which the “Percent Effect” value is listed as -6.041%.

With `CCCN1C(=O)[C@@H]2[C@@H](CCN2C(=O)COC)N(Cc2cccs2)C1=O`, the “Percent Effect” value is listed as 27.38%.

In the case of `O=c1c(-c2ccnc(N3CCC[C@H]3CO)n2)cnc2sccn12`, the “Percent Effect” value came out at 102.3%.

Regarding `CC1CCc2nc(O)c(C(=O)NCc3cccc(F)c3)cc2C1` (stereo not drawn), the “Percent Effect” value is -1.382%.

Take `CC(=O)NCc1nc(CCOc2ccc(Cl)cc2)no1`: the “Percent Effect” value is on record as -0.6631%.

Regarding `Cc1ccc(NC2CCN(C(=O)CCCc3ccccn3)CC2)cc1`, the “Percent Effect” value was 28.87%.

Regarding `Cn1nc(CNC(=O)C2CCCC2)cc1C1CC1`, the “Percent Effect” value was -4.336%.

For the molecule `Cc1cccc(C(=O)NCc2ccc(S(N)(=O)=O)cc2)n1`, the “Percent Effect” value was -0.8879%.

Regarding `CC(C)n1c(C2CCCN(CCS(C)(=O)=O)C2)nc2ccccc21` (stereo not drawn), the “Percent Effect” value is -3.684%.

`CCOCc1nc(-c2ccc(F)cc2Cl)n(C)n1`: the “Percent Effect” value amounted to 104.7%.

Turning to `CCN(CC(C)C#N)C(=O)CNc1cc(Cl)ccc1C(N)=O` (stereo not drawn), the “Percent Effect” value came out at 109.4%.

Take `N#Cc1cccc(CN2CC3(CCCCN3c3cncnc3)CC2=O)c1.O=C(O)C(F)(F)F` (stereo not drawn): the “Percent Effect” value was -19.74%.

As for `CN(C)S(=O)(=O)N1CCCC(c2cccc(Cc3ccccc3)n2)C1` (stereo not drawn), the “Percent Effect” value is 7.511%.

For `COc1ccc(C(=O)C2CCCN(c3cnccn3)C2)c(C)c1` (stereo not drawn), the “Percent Effect” value is -36.51%.

Regarding `Cc1ccsc1CN(CCN(C)C)Cc1ccccn1`, the “Percent Effect” value was found to be 2.739%.

With `CN(CCN1CCCC1)c1nccc(N2CCN[C@H]3CS(=O)(=O)C[C@H]32)n1`, the “Percent Effect” value was -5.82%.

On to `Cc1cnc(C(=O)N2CCCN(Cc3cnn(C(C)C)c3)CC2)cn1`, for which the “Percent Effect” value is given as 1.046%.

For the molecule `COCc1nccc(C2CCCN(Cc3ccc(C#N)cc3F)C2)n1` (stereo not drawn), the “Percent Effect” value is recorded as 7.365%.

As to `CCc1nc(CN(C)CC2CCN(CC(C)O)CC2)no1` (stereo not drawn), the “Percent Effect” value was -10.69%.

For the molecule `COc1ccc(S(=O)(=O)NCCCc2nnc3nc(C)cc(C)n23)cc1`, the “Percent Effect” value was found to be 128.4%.

As to `O=C(NCCNC(=O)C1CCN(c2ncccn2)CC1)c1ccoc1`, the “Percent Effect” value amounted to -1.676%.

For `Cc1cc(C(=O)N2CC[C@H]3[C@@H]2CCC(=O)N3c2ccccc2)no1`, the “Percent Effect” value was -22.73%.

Turning to `CC(C)c1nn(C)c(N(C)C)c1CNCc1ccnn1C`, the “Percent Effect” value is on record as 10.31%.

Turning to `Cn1cc(C2=NOC(C(=O)NC3(c4ccccc4F)CCCC3)C2)cn1` (stereo not drawn), the “Percent Effect” value turned out to be 111.1%.

Take `Cc1ccc(F)c(OC2(C(=O)O)CCN(C(=O)N3CCCC3)CC2)c1`: the “Percent Effect” value is reported as -14.67%.

Consider `Cc1nc(CN2CCOCC23CCN(c2ccc(C#N)cc2)CC3)cs1.O=C(O)C(F)(F)F`, for which the “Percent Effect” value was -24.99%.

On to `O=C(C[C@@H]1COC[C@H]2CN(C(=O)c3cccnc3)C[C@@H]12)N1CCCC1.O=C(O)C(F)(F)F`, for which the “Percent Effect” value is listed as 97.49%.

On to `Cc1nc(CN2CCC3(CCN(Cc4nccn4C)CC3)C2=O)cs1.O=C(O)C(F)(F)F.O=C(O)C(F)(F)F`, for which the “Percent Effect” value was 106%.

For the molecule `COc1ccc2c(c1)CCN(CCC(=O)O)CC2`, the “Percent Effect” value was -10.19%.

Turning to `CCN(C(=O)CS(=O)(=O)Cc1cc(Cl)c2c(c1)OCCCO2)C1CC1`, the “Percent Effect” value came to 3.578%.

With `COCC1CC2(CCNCC2)CN1Cc1csc(C)n1.O=C(O)C(F)(F)F.O=C(O)C(F)(F)F` (stereo not drawn), the “Percent Effect” value is -1.413%.

Take `O=C(C1CC1)N1CCC(c2nc(O)c3c(n2)CN(C2CCCC2)CC3)C1` (stereo not drawn): the “Percent Effect” value stood at 78.69%.

In the case of `COc1ccc(CN2CCOC(CCc3ccnc(N)c3)C2)cc1` (stereo not drawn), the “Percent Effect” value is reported as 124.3%.

Turning to `COC(=O)c1ccc(C(=O)N2CCCC(Nc3ccc(F)cc3)C2)cc1` (stereo not drawn), the “Percent Effect” value is listed as -50.64%.

As for `CN(C)CCn1ccnc1C1CCN(C(=O)CCC(F)(F)F)CC1`, the “Percent Effect” value amounted to -12.98%.

Consider `CCN1C(=O)C2(CCOCC2)c2cc(NC(=O)c3cnccn3)ccc21`, for which the “Percent Effect” value is on record as -0.09306%.

Take `Cc1cnn(CC2CN(Cc3nnc(-c4ccccc4)o3)CCO2)c1` (stereo not drawn): the “Percent Effect” value turned out to be 113.1%.

As to `CNC(=O)NC1CC2(CCNCC2)c2ccc(C)cc21` (stereo not drawn), the “Percent Effect” value is 2.029%.

`O=C(O)C(F)(F)F.O=C(O)C(F)(F)F.O=C1CC(c2ccncc2)C2(CCN(CC3CC3)CC2)N1` (stereo not drawn): the “Percent Effect” value came out at 90.78%.

As for `O=C(NCCc1nnc2n1CCC2)N(Cc1ccco1)C1CCCC1`, the “Percent Effect” value was -12.78%.

For the molecule `CCCc1nnc(N(C)CC2CCCN(CC)C2)o1` (stereo not drawn), the “Percent Effect” value is reported as -14.65%.

As for `Cc1ccc(N2CCC3(CN(Cc4cccs4)CCC3(F)F)C2)nn1.O=C(O)C(F)(F)F` (stereo not drawn), the “Percent Effect” value came to 80.15%.

For `Cc1nccn1CCCn1cncc1-c1ccc2c(c1)CCC(C)N2C.Cl` (stereo not drawn), the “Percent Effect” value is 102.7%.

Consider `N#CCCN(Cc1cccnc1)C(=O)c1ccc(-n2cnnn2)cc1`, for which the “Percent Effect” value was 12.89%.

`COc1ccc(-c2cnc(NC(C)=O)[nH]2)cc1`: the “Percent Effect” value is recorded as -6.695%.

As for `CCSc1ncc(CN2CCN(c3ncc(C)c(N)n3)CC2)cn1`, the “Percent Effect” value was -0.8762%.

As to `CN(C)Cc1cccc(C(=O)N2CCCC(n3cncn3)C2)c1` (stereo not drawn), the “Percent Effect” value was found to be 139.2%.

With `CNC(=O)c1ccnc(N2CCCC(COc3cccc(C)c3)C2)c1` (stereo not drawn), the “Percent Effect” value was -58.5%.

For the molecule `CNS(=O)(=O)c1cccc(C(=O)N(C)Cc2ccsc2)c1`, the “Percent Effect” value is recorded as 124.1%.

For the molecule `COc1ccc(OC)c(CCC(=O)Nc2cc(C)n[nH]2)c1`, the “Percent Effect” value is listed as -33.89%.

`CC(=O)N1CCCC(c2nccnc2-c2ccc(CO)cc2)C1` (stereo not drawn): the “Percent Effect” value is 179.5%.

As for `CC1c2ncc(CNC(=O)C3CC3)n2CCN1Cc1ccncc1.O=C(O)C(F)(F)F.O=C(O)C(F)(F)F` (stereo not drawn), the “Percent Effect” value was found to be 104.7%.

As for `CC(C)c1nc(C2CCCN(C(=O)Cc3cccnc3)C2)no1` (stereo not drawn), the “Percent Effect” value is -1.83%.

Regarding `CC(NC(=O)CN1C=Nc2ccccc2S1(=O)=O)C1CC1` (stereo not drawn), the “Percent Effect” value is given as 22.51%.

Turning to `CS(=O)(=O)N1CC(c2nc[nH]n2)c2cc(C(=O)NC3CC3)ccc21` (stereo not drawn), the “Percent Effect” value is given as -11.05%.

In the case of `O=C(O)C(F)(F)F.O=C(c1ccoc1)N1CCC2(CCC(=O)N2Cc2ccncc2)CC1`, the “Percent Effect” value is reported as 2.988%.

Regarding `O=C(NCC[S+]([O-])c1ccccc1)c1ccc2[nH]c(=O)[nH]c2c1` (stereo not drawn), the “Percent Effect” value was determined as 103.1%.

In the case of `NC(=O)N1CCCC(C(=O)N2CCc3c(nc(CC4CC4)[nH]c3=O)C2)C1` (stereo not drawn), the “Percent Effect” value is 10.65%.

Take `CN(C)Cc1noc2c1CN(C(=O)c1ccncc1)CC2.O=C(O)C(F)(F)F.O=C(O)C(F)(F)F`: the “Percent Effect” value is on record as -9.47%.

Turning to `CN(c1ccc(-c2nc(C3CC3)no2)cn1)C1CCOCC1`, the “Percent Effect” value is recorded as 5.539%.

Turning to `CCOCc1cnc2n1CCN(Cc1nc(C)cs1)C2C.O=C(O)C(F)(F)F` (stereo not drawn), the “Percent Effect” value is -1.73%.

As to `CS(=O)(=O)c1ccc(-c2cc(O)cc(CCC3CCCCN3)c2)cc1` (stereo not drawn), the “Percent Effect” value is -20.81%.

As to `CN1CCN(C(=O)N2CC[C@@](O)(c3ccccc3)[C@H]3CCCC[C@@H]32)CC1`, the “Percent Effect” value is listed as -18.77%.

With `CN1C[C@@H]2CN(C(=O)C3CCOC3)C[C@@H]2C1=O` (stereo partly drawn), the “Percent Effect” value is given as 0.8988%.

With `Cc1noc(CCCC(=O)N2CCCCC2c2nccs2)n1` (stereo not drawn), the “Percent Effect” value is 4.452%.

As for `O=C(c1cc(F)ccc1F)C1CCN(C(=O)c2ccc(=O)[nH]n2)CC1`, the “Percent Effect” value is 6.401%.

Take `COCCC1COC2(CCN(C(=O)CC3CCCC3)CC2)C1` (stereo not drawn): the “Percent Effect” value worked out at -6.475%.

For the molecule `O=C(NC1CCS(=O)(=O)c2ccccc21)c1cccs1` (stereo not drawn), the “Percent Effect” value is given as 3.993%.

Regarding `Cc1ccc(F)cc1NC(=O)CNc1cccc2c1CCCC2`, the “Percent Effect” value was -15.05%.

In the case of `Cc1cn2c(n1)CCC(NS(=O)(=O)c1cc(C)sc1C)C2` (stereo not drawn), the “Percent Effect” value is reported as -1.827%.

Take `CC(=O)N1CCC(NC(=O)N2CCCC2c2ccsc2)CC1` (stereo not drawn): the “Percent Effect” value is recorded as -39.95%.

For the molecule `CCC(=O)NCCc1cc(N2CCN(C(C)=O)CC2)nc(C2CC2)n1`, the “Percent Effect” value is -11.66%.

As for `COc1ccc(F)cc1S(=O)(=O)N1CCC(OC)CC1`, the “Percent Effect” value stood at 11.35%.

`CCCn1c(NC(=O)CNC(=O)OCC)nc2ccccc21`: the “Percent Effect” value came out at -6.336%.

With `c1ccc(CN2CCCC2Cn2cncn2)nc1` (stereo not drawn), the “Percent Effect” value was found to be -0.04189%.

On to `CCN1CC2(CC1=O)CN(C(C)=O)CCN(S(=O)(=O)CC)C2` (stereo not drawn), for which the “Percent Effect” value amounted to -5.362%.

Turning to `COCCOCC(=O)N(Cc1cccc(C)c1)C(C)C`, the “Percent Effect” value is -6.619%.

In the case of `COCC(=O)Nc1ccc(-c2noc([C@@H]3CCCN3CC(C)C)n2)cn1`, the “Percent Effect” value is 49.09%.

On to `Cc1ccc(N2CCCC(NCC(=O)Nc3cc(C)no3)C2)nn1` (stereo not drawn), for which the “Percent Effect” value is 8.409%.

For `O=C(NCC(F)(F)C(F)F)c1ccncc1`, the “Percent Effect” value is given as -18.96%.

As to `OCCN1CCN(Cc2coc(-c3ccc(Cl)cc3)n2)CC1`, the “Percent Effect” value was 12.92%.

For the molecule `Nc1nc2nc(C3CCCN(C(=O)c4cncs4)C3)ccc2s1` (stereo not drawn), the “Percent Effect” value turned out to be 108.5%.

With `CC(C)NC(=O)c1sc2ccccc2c1[C@H]1CC[C@H](CN)CC1.Cl`, the “Percent Effect” value was 141.4%.

In the case of `CCc1nncn1CCNC(=O)N1CCN(Cc2ccccc2)CC1`, the “Percent Effect” value is 122%.

For `CNC(=O)CS(=O)(=O)Cc1coc(-c2ccc(OC)cc2)n1`, the “Percent Effect” value was -17.74%.

As for `COc1cccc(-c2cc(NCc3cscn3)n(C)n2)c1`, the “Percent Effect” value was -6.796%.

Take `COCC(O)CN1CCC(=O)N(CC=C(C)C)Cc2ccccc21` (stereo not drawn): the “Percent Effect” value is listed as 122.6%.

With `O=C1CO[C@H]2CN(S(=O)(=O)c3ccccc3)C[C@H]2N1Cc1ccccc1`, the “Percent Effect” value is -0.9845%.

In the case of `COc1ccc(OC)c([C@@H]2N[C@H](c3nccs3)Cc3ccsc32)c1`, the “Percent Effect” value is reported as 139.9%.

For `Cc1ncsc1C(=O)NCc1cccnc1N(C)CCc1ccccn1`, the “Percent Effect” value came to 6.517%.

As for `CN(C)c1cc2c(nn1)CCN(C(=O)c1cc3c(s1)CCOC3)C2`, the “Percent Effect” value was -8.36%.

Take `Fc1cccc(-c2nnn3c2COC(CNCc2cccs2)C3)c1.O=C(O)C(F)(F)F` (stereo not drawn): the “Percent Effect” value is recorded as 3.148%.

For `Fc1cc(Oc2ccc(C(F)(F)F)cn2)cc(F)c1CN1CCCC1`, the “Percent Effect” value is listed as -0.6803%.

As for `CS(=O)(=O)N[C@H]1COC[C@@H]2CN(Cc3ccco3)C[C@@H]21`, the “Percent Effect” value was determined as 102.8%.

`CCc1ccccc1OC1CN(C(=O)c2sccc2N)C1`: the “Percent Effect” value is 9.804%.
